Experiments:
Assay type in all cases: functional
Plasmodium falciparum [1] = experiment: GSK_TCMDC: Inhibition of Plasmodium falciparum 3D7 in whole red blood cells, using parasite LDH activity as an index of growth. Test compounds present at 2uM
Plasmodium falciparum [2] = experiment: GSK_TCMDC: Inhibition of Plasmodium falciparum Dd2 in whole red blood cells, using parasite LDH activity as an index of growth. Test compounds present at 2uM
HepG2 = experiment: GSK_TCMDC: Percent inhibition of human HepG2 cell line. Test compounds present at 10uM.

Structure (SMILES) | Inhibition (Plasmodium falciparum [1]) | Inhibition (Plasmodium falciparum [2]) | Inhibition (HepG2)
CNC(=O)c1ccccc1Nc1cc(Nc2cc(OC)ccn2)ncc1Cl.O=CO | 100% | 100% | 69%
CCCc1cn2c3c(cc(C(=O)N[C@@H](Cc4ccccc4)[C@H](O)CNC4CCOCC4)cc13)N(CC)S(=O)(=O)CC2.O=CO | 97% | 98% | 2%
[O-][s+]1c(Cl)c(-c2ccc(Cl)cc2)c2ccc(Cl)cc21 (configuration not stated) | 91% | 99% | 33%
Nc1ccc(-c2nc3cc(C4=N[C@H]5CCCC[C@H]5N4)ccc3o2)cc1[N+](=O)[O-] | 95% | 33% | 16%
COc1ccc(N2CCN(CCCCNC(=O)c3ccc(NC(=O)c4ccc(OC(F)(F)F)cc4)cc3)CC2)c(OC)c1 | 100% | 90% | 36%
Cc1cccc(NC(=O)c2cnc(N3CCN(c4ccncc4)CC3)c(Cl)c2)c1.O=C(O)C(F)(F)F | 100% | 54% | 36%
O=C(O)C(F)(F)F.c1ccc2[nH]c(-c3ccc(-c4ccc(CN5CCN(CCN6CCOCC6)CC5)cc4)s3)nc2c1 | 100% | 100% | 39%
Cc1ccc2nc(Cl)c3cc(C(=O)NCCCN4CCCC4)sc3c2c1 | 89% | 40% | 26%
CC1CN(c2ccc(NC(=O)c3ccc(F)cc3)cc2)CCN1Cc1cccc(F)c1.O=C(O)C(F)(F)F (configuration not stated) | 81% | 76% | 11%
Nc1nc(N)c2c(Cl)c(CNc3cccc(C(=O)O)c3)ccc2n1 | 93% | 97% | 69%
O=C(Nc1cccnc1)c1cc(C(=O)Nc2cccnc2)cc([N+](=O)[O-])c1 | 100% | 100% | 0%
CC(C)CSc1cc(C(=O)Nc2cc(Cl)ccc2O)ccn1 | 100% | 34% | 36%
C[C@@H](Oc1cc(-n2cnc3ccc(NC(=O)NC(C)(C)C)cc32)sc1C(N)=O)c1ccccc1Cl | 95% | 97% | 28%
O=C(CCCc1ccccc1)Nc1cccc(N2CCC(N3CCN(c4ccccc4O)CC3)CC2)c1 | 98% | 41% | 31%
CO/C(=C\C=C\c1cc2cc(Cl)c(Cl)cc2[nH]1)C(=O)NCCCN1CCC(c2ccccc2)CC1 | 100% | 92% | 33%
CCCCCN1CCC(NC(=O)c2ccc(C(=O)Nc3ccc(C(C)C)cc3)cc2)CC1.O=C(O)C(F)(F)F | 98% | 9% | 41%
Clc1ccccc1C=NN=c1cc[nH]c2ccccc12 | 100% | 50% | 25%
O=C(CC(c1ccccc1)c1ccccc1O)N1CCOCC1 (configuration not stated) | 84% | 5% | 30%
CCCCCCCCCCNCC(O)c1ccc(O)c(C(=O)OC)c1 (configuration not stated) | 97% | 97% | 3%
FC(F)(F)c1ccc2[nH]c(-c3ccc(-c4ccc(CNCC5CCCO5)cc4)cc3)nc2c1.O=C(O)C(F)(F)F (configuration not stated) | 100% | 100% | 33%
O=C(Nc1ccc(-c2cccc(-c3nc4ccccc4[nH]3)c2)cc1)Nc1ccc(F)c(F)c1F | 100% | 96% | 74%
COc1ccc2c(ccc3c2ncc2c(=O)n(-c4ccccc4)[nH]c23)c1 | 95% | 92% | 0%
Cl.O=S(=O)(c1cccc(F)c1)c1ccc(Nc2ncnc3cc(Br)sc23)cc1Cl | 86% | 11% | 20%
CCCOc1ccccc1C(=O)Nc1nonc1-c1ccc(OCC)c(OCC)c1 | 99% | 89% | 46%
[O-][s+]1nc(NCCCN(Cc2cccs2)c2ccccn2)c(NCc2ccccc2)n1 (configuration not stated) | 92% | 25% | 10%
N#Cc1ccccc1C1CCN(C2CCC(Nc3cc(-c4cccnc4)ccn3)CC2)CC1 (configuration not stated) | 100% | 78% | 38%
COc1cc(NC(=O)N2CCOC(CCN3CCC(c4ccccc4)CC3)(c3ccc(Cl)c(Cl)c3)C2)cc(OC)c1 (configuration not stated) | 93% | 73% | 12%
Br.Cc1cccc(OCCCCON2C(=N)N=C(N)NC2(C)C)c1C | 97% | 95% | 65%
O=C(NCCCCCN1CCCN(C(=O)Nc2ccc(Cl)c(C(F)(F)F)c2)CC1)C1CC1c1ccc(Cl)c(Cl)c1 (configuration not stated) | 100% | 1% | 41%

Reference: ChEMBL document CHEMBL1157539, “Thousands of chemical starting points for antimalarial lead identification” (Nature, 2010)
